Results filed as inconclusive are left out. Where a call stands in place of a potency, no number is given. Unmarked numbers belong to inactive results. Activity calls are given as the source filed them. Calls come from the whole dose curve; as a rule, active = well fitted cell-killing curve with a large enough effect; inconclusive = small, poorly fitted or top-dose-only effect, or effect the other way; inactive = no such curve, though single readings can be large or run the other way.
Key:
[1] = Viability qHTS for spleen associated tyrosine kinase inhibitor (SYKi) naive MV4-11 cells (AID 1963823); conditions: MV4-11 AML viability, CellTiter-Glo luminescence, 72 h; series mostly up to 45 µM; note: nearly all actives have a fitted effect of over 40% in size
In short: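 SYK inhibitor-naive MV4-11 cells, 500 per well, exposed to compounds for 72 hr at 37 C, 5% CO2. Viability read as CellTiter-Glo luminescence after 10 min at room temperature.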

[2] = Viability qHTS for spleen associated tyrosine kinase inhibitor (SYKi) drug resistant MV4-11 cells (AID 1963824); conditions: SYKi-resistant MV4-11 viability, CellTiter-Glo, 72 h; series mostly up to 45 µM; note: nearly all actives have a fitted effect of over 35% in size
In short: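 SYK inhibitor-resistant MV4-11 AML cells, 500 per well, added to predispensed compounds and incubated 72 hr at 37 C, 5% CO2. Viability measured by CellTiter-Glo luminescence after 10 min at room temperature.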
Potency is the fitted concentration of half-maximal effect.

Row | Structure (SMILES) | Potency [1] | Potency [2] | viability (% of control) [1] | viability, % of control [2]
1 | CCc1nn(CCO)c(CC)c1Oc1cc(C#N)cc(C#N)c1 | inactive | inactive |  | 
2 | CC1CCC2C(C)(C)CC(C)(CO)C2(O)C1C(=O)O (stereo not drawn) | inactive | inactive |  | 
3 | CO[C@@H]1CC(OC2CCC3(C)C(CCC45CCC(C6=CC(=O)OC6)C(C)(CCC43)C5=O)C2)O[C@H](C)[C@@H]1O[C@@H]1O[C@H](CO[C@@H]2O[C@H](CO)[C@@H](O)[C@H](O)[C@H]2O)[C@@H](O)[C@H](O)[C@H]1O (stereo partly drawn) | 0.873 µM (active) | 0.778 µM (active) |  | 
4 | COc1cc(COC2OC(CO)C(O)C(O)C2O)cc(OC)c1O (stereo not drawn) | inactive | inactive |  | 
5 | COc1c(C)cnc(Cn2cc(C#CCC(C)(C)O)c3c(Cl)nc(N)nc32)c1C | 0.0116 µM (active) | 0.0206 µM (active) |  | 
6 | COc1cccc(CN(C(=O)CC(C)(C)C)[C@H]2C[C@H](C(=O)N3CCNCC3)N(Cc3ccc4c(c3)OCO4)C2)c1 | 18.4 µM (active) | 16.4 µM (active) |  | 
7 | C=C1C(=O)O[C@@H]2C3C(=C(C)[C@@H](O)[C@@H](OC(=O)/C(=C/C)COC(C)=O)[C@@H]12)C(=O)[C@H]1O[C@@]31C (stereo partly drawn) | 2.82 µM (active) | 3.55 µM (active) |  | 
8 | CC[C@H](C)[C@@H]1NC(=O)[C@H](Cc2ccc(OC)cc2)NC(=O)CCCSC[C@@H](C(=O)N2CCC[C@H]2C(=O)N[C@@H](CC(C)C)C(=O)NCC(N)=O)NC(=O)[C@H](CC(N)=O)NC(=O)[C@H](CCC(N)=O)NC1=O | inactive | inactive |  | 
9 | CCOc1ccc(Cc2nc(-c3c(C)nc4ccccn34)cs2)cc1 | 0.0366 µM (active) | 0.0184 µM (active) |  | 
10 | O=C(Nc1ccc(-c2ccc(Cl)c(Cl)c2)cc1)C1=C(O)c2ccccc2S(=O)(=O)N1 | 20.6 µM (active) | 23.1 µM (active) |  | 
11 | N#C[C@@H]1C[C@H](F)CN1C(=O)CNC1[C@H]2CN(C(=O)c3ccc(F)cc3)C[C@@H]12 (stereo partly drawn) | inactive | inactive |  | 
12 | C[C@H]1O[C@@H](O[C@H]2CC[C@@]3(C)C(CC[C@]4(C)C3CC=C3C5CC(C)(C)CC[C@]5(C(=O)O)CC[C@]34C(=O)O)C2(C)C)[C@H](O)[C@@H](O)[C@@H]1O (stereo partly drawn) | inactive | inactive |  | 
13 | C=CC(C)(CC/C=C(\C)C(=O)OC)OC1OC(COC(=O)CC(C)(O)CC(=O)O)C(OC2OC(CO)C(O)C(O)C2O)C(O)C1O (stereo not drawn) | inactive | inactive |  | 
14 | COc1cc(/C=C/C(=O)O[C@H]2[C@H](O)[C@@H](CO)O[C@@]2(CO)O[C@H]2O[C@H](COC(=O)c3ccc(O)cc3)[C@@H](O)[C@H](O)[C@H]2O)cc(OC)c1OC | inactive | inactive |  | 
15 | Cc1ccc(C)c(S(=O)(=O)n2cnc3ccccc32)c1 | inactive | inactive |  | 
16 | CC1(C)CC[C@]23CO[C@@]4(CCC5[C@@]6(C)CC[C@H](O[C@@H]7OC[C@H](O[C@@H]8O[C@H](CO)[C@@H](O)[C@H](O)[C@H]8O[C@@H]8OC[C@@H](O)[C@H](O)[C@H]8O)[C@H](O)[C@H]7O)[C@@](C)(CO)C6CC[C@@]5(C)[C@]4(C)CC2=O)[C@@H]3C1 (stereo partly drawn) | 3.1 µM (active) | 4.91 µM (active) |  | 
17 | CC/C(=C(\c1ccc(O)cc1)c1ccc(OCCNC)cc1)c1ccccc1 | inactive | inactive |  | 
18 | C=C1CCC[C@]2(C)CC/C(=C(/CO)C(=O)OC)C[C@@H]12 | 20.6 µM (active) | 14.6 µM (active) |  | 
19 | OCc1ccc(O[C@@H]2O[C@H](CO)[C@@H](O)[C@H](O)[C@H]2O)cc1 | inactive | inactive |  | 
20 | CC(O)/C=C/C1(O)C(C)C(O)C(O[C@@H]2O[C@H](CO)[C@@H](O)[C@H](O)[C@H]2O)CC1(C)C (stereo partly drawn) | inactive | inactive |  | 
21 | C=CC(=O)Nc1cc(Nc2ncc(Cl)c(-c3c[nH]c4ccccc34)n2)c(OC)cc1N(C)CCN(C)C | 0.058 µM (active) | 0.0146 µM (active) |  | 
22 | COc1cc(/C=C2\CCCN([C@@H](C)c3ccc(F)cc3)C2=O)ccc1-n1cnc(C)c1 | 9.2 µM (active) | 5.17 µM (active) |  | 
23 | Nc1ccc(-n2nc(C(F)(F)F)cc2C(F)(F)F)cc1 | inactive | inactive |  | 
24 | CCCC(Nc1nc(-c2ccc(NC(=O)NCC)c(OC)c2)ncc1C)c1cccnc1 (stereo not drawn) | 0.058 µM (active) | 0.13 µM (active) |  | 
25 | CC(C)=C1CC2[C@](C)(CC[C@@H](OC(=O)C3(C)OC3C)[C@@]2(C)O)CC1=O (stereo partly drawn) | inactive | inactive |  | 
26 | CC/C=C\CC1C(=O)C=CC1(CCCCC1CCC(=O)O1)OC(C)=O (stereo not drawn) | 12.8 µM (active) | 7.18 µM (active) |  | 
27 | C=C1C(=O)O[C@@H]2C[C@@]3(C)C[C@@H](O)C[C@H](C)C3=C[C@H]12 | 5.17 µM (active) | 3.66 µM (active) |  | 

Row | Structure (SMILES) | Potency [1] | Potency [2] | viability (% of control) [1] | viability, % of control [2]
28 | C=C1CCC2C(C(C)(C)O)CCC2(C)CC(O)C(=C)CCC1O (stereo not drawn) | 9.04 µM (active) | 11.4 µM (active) |  | 
29 | CC(C)(O)c1ccc2c(c1)C(O)C[C@H]1[C@](C)(C(=O)O)CCC[C@]21C (stereo partly drawn) | inactive | inactive |  | 
30 | CC(=O)OC[C@]12[C@@H](OC(=O)c3ccoc3)C[C@@H]3[C@@H](OC(C)=O)[C@]1(OC3(C)C)[C@@](C)(O)C[C@H](OC(=O)c1ccoc1)[C@@H]2OC(=O)c1ccoc1 | inactive | inactive |  | 
31 | COc1cc(CCc2ccccc2)c(C(=O)O)c2c1CC(C(C)(C)O)O2 (stereo not drawn) | inactive | 2.27 µM (active) |  | 
32 | COC(=O)C1=COC(OC2OC(CO)C(O)C(O)C2O)C2C(C)C(OC(=O)/C=C/c3ccc(O)cc3)C(O)C12 (stereo not drawn) | inactive | inactive |  | 
33 | COc1cc(C(C)=O)ccc1O[C@@H]1O[C@H](CO)[C@@H](O)[C@H](O)[C@H]1O | inactive | inactive |  | 
34 | Cc1ccc(C)c(NS(=O)(=O)c2cc(C(=O)Nc3ccccc3-c3ccccc3)ccc2C)c1 | 23.1 µM (active) | 16.4 µM (active) |  | 
35 | C=CC(C)(CC/C=C(\C)CC/C=C(\C)CC(O)/C=C(\C)C(=O)O)O[C@@H]1O[C@H](CO)[C@@H](O)[C@H](O)[C@H]1O[C@@H]1O[C@H](CO)[C@@H](O)[C@H](O)[C@H]1O (stereo partly drawn) | inactive | inactive |  | 
36 | C[C@@H]1O[C@@H](O[C@@H]2CO[C@@H](O[C@H]3CC[C@@]4(C)C(CC[C@]5(C)C4CC=C4[C@@H]6CC(C)(C)CC[C@]6(C(=O)O[C@@H]6O[C@H](CO)[C@@H](O)[C@H](O)[C@H]6O)CC[C@]45C)[C@]3(C)CO)[C@H](O)[C@H]2O[C@@H]2O[C@H](CO)[C@@H](O)[C@H](O)[C@H]2O)[C@H](O)[C@H](O)[C@H]1O (stereo partly drawn) |  |  | 57.4% [at 9.25 µM] | 62.6% [at 9.25 µM]
37 | C[C@@H]1CCC2C(C)(C)[C@H](O)CC[C@]2(C)[C@@]12Cc1c(O)cc3c(c1O2)CNC3=O (stereo partly drawn) | inactive | inactive |  | 
38 | C=C(CCO[C@@H]1O[C@H](CO)[C@@H](O)[C@H](O)[C@H]1O)C(=O)O | inactive | inactive |  | 
39 | CC(=O)N(O)CCCCCN1C(=O)CCC1=O | inactive | inactive |  | 
40 | C=C1C2CCC3CC2(CC(O)C2(O)C1CC(OC1OC(CO)C(O)C(O)C1O)C2(C)C)CC3(C)O (stereo not drawn) | inactive | inactive |  | 
41 | CC(/C=C/C1=CC2=CC(=O)C(C)(O)C(O)C2=CO1)=C\C(C)CCO (stereo not drawn) | inactive | inactive |  | 
42 | C=C1CCC(OC(C)=O)C2(C)CC3(O)OC(=O)C(C)=C3CC12 (stereo not drawn) | inactive | inactive |  | 
43 | O=S(=O)(Nc1ccccn1)c1ccc(N=Cc2c(O)[nH]c3ccc4ncsc4c23)cc1 | 0.0944 µM (active) | 0.299 µM (active) |  | 
44 | C/C=C(\C)C(=O)OC[C@H]1O[C@@H](O[C@H]2[C@@H](O[C@H]3O[C@H](COC(=O)/C(C)=C/C)[C@@H](O)[C@H](O)[C@H]3O[C@@H]3O[C@H](CO)[C@@H](O)[C@H](OC(=O)/C(C)=C/C)[C@H]3O)O[C@H](COC(=O)/C(C)=C/C)[C@@H](O)[C@@H]2O)[C@H](O)[C@@H](O)[C@@H]1O |  |  | 81.6% [at 9.25 µM] | 90.8% [at 9.25 µM]
45 | CC1=CCC2C(C)(CO)CCCC2(CO)C1CO (stereo not drawn) | inactive | 16.4 µM (active) |  | 
46 | C[C@@H]1C(=O)O[C@H]2C[C@]34[C@H]5C[C@@H](C(C)(C)C)[C@]36[C@@H](OC(=O)[C@H]6O)O[C@]4(C(=O)O5)[C@]21O | inactive | inactive |  | 
47 | NCCCC[C@H](NC(=O)[C@@H]1Cc2ccccc2CN1C(=O)CCC(=O)c1ccccc1)C(=O)NCC(c1ccccc1)c1ccccc1 | 20.6 µM (active) | 13 µM (active) |  | 
48 | COc1ccc(/C=C/C(=O)O[C@@H]2[C@@H](O)[C@@H](O)[C@H](O[C@H]3[C@@H]4C=CO[C@@H](O[C@@H]5O[C@H](CO)[C@@H](O)[C@H](O)[C@H]5O)[C@@H]4[C@@]4(CO)O[C@@H]34)O[C@H]2C)cc1 | inactive | inactive |  | 
49 | C[C@]1(OC(=O)/C=C\c2ccc(O)cc2)C[C@@H](O)[C@]2(O)C=CO[C@@H](O[C@@H]3O[C@H](CO)[C@@H](O)[C@H](O)[C@H]3O)C12 (stereo partly drawn) | inactive | inactive |  | 
50 | CCOC(=O)c1cnn(-c2ccc(NC(=O)C(Cl)=C(Cl)Cl)cc2)c1C(F)(F)F | 0.58 µM (active) | 0.366 µM (active) |  | 
51 | CC(C)=CCC[C@](C)(O[C@@H]1O[C@H](CO[C@@H]2OC[C@@H](O)[C@H](O)[C@H]2O)[C@@H](O)[C@H](O)[C@H]1O)[C@H]1CC[C@]2(C)[C@@H]1[C@H](O)C[C@@H]1[C@@]3(C)CC[C@H](O[C@@H]4O[C@H](CO)[C@@H](O)[C@H](O)[C@H]4O[C@@H]4O[C@H](CO)[C@@H](O)[C@H](O)[C@H]4O)C(C)(C)[C@@H]3CC[C@]12C | inactive | inactive |  | 
52 | C[C@@]1(O)[C@H](O)[C@@H](CO)O[C@H]1n1cnc2c(=O)[nH]c(N)nc21 | inactive | inactive |  | 
53 | Cc1ccccc1-c1cc(N2CCN(C)CC2)ncc1N(C)C(=O)C(C)(C)c1cc(C(F)(F)F)cc(C(F)(F)F)c1 | inactive | inactive |  | 
54 | COc1cc(/C=C/C(=O)O[C@@H]2C[C@@](O)(C(=O)O)C[C@@H](O)[C@@H]2O)ccc1O | inactive | inactive |  | 

Source: PubChem BioAssay (NCATS)
